From PubChem BioAssay (NCATS) come the findings set out here.

Where “and” joins values, the source holds several entries; their conditions need not be identical. Equal values may be shown once. Records with an inconclusive call do not appear. A call without a number means that no potency is given here. Calls of active or inactive are those of the source. The call rests on the fitted dose curve; in most records, active means well fitted inhibition curve with a large enough effect; inconclusive means small, poorly fitted or top-dose-only effect; inactive means no such curve, though single readings can be large or run the other way. Where a SMILES comes first, the peptide text is derived from it. The star is where a group is joined. PhAc = O=C(Cc1ccccc1)*
Potency means the concentration at half of the fitted maximal effect.

This assay can be described thus: Primary qHTS for inhibitors of nuclear receptor binding SET domain protein 2 (NSD2) in an RCH-ACV wild type WT cells (2C) (AID 1645877). Further: nearly all actives have a fitted effect of over 70% in size. The settings on record: RCH-ACV (leukaemia line) NSD2 WT (2C) viability, CellTiter-Glo, 72 h; series mostly up to 44.9 µM. (qHTS replaces the single test concentration by a dilution series.)
As to `COc1cc(Nc2nc3c(s2)CCCC3c2ccccc2)ccc1-n1cnc(C)c1` (configuration not stated), the outcome is “inactive [at 9.23 µM]”.

As to `COc1cccc(CNc2ccc(S(=O)(=O)Nc3nc4ccccc4s3)cc2)c1O`, the Potency result was “inactive”.

Consider `O=C(O)Cn1nnc(-c2ccc(CN(CCCCOc3ccc(CN4CCCC4)cc3)CCc3ccccc3)cc2)n1`, for which the Potency result is “inactive”.

Consider `COc1cccc(C(=O)NCCNc2nc3cc(C)cc(C)c3cc2C#N)c1`, for which the Potency result is “inactive”.

With `O=C(c1c2ccccc2cc2ccccc12)N1CCC(N2CCC[C@@H](C(=O)N3CCOCC3)C2)CC1`, the Potency entry was “inactive”.

As to `Cc1ncc(NC(=O)c2ccc(CN3CCN(C)CC3)c(C(F)(F)F)c2)cc1Nc1nccc(-c2cccnc2)n1`, the Potency is 8.17 µM (active) and 5.9 µM (active).

For `FC(F)(F)Oc1ccc(-c2ccc3nnc(C(F)(F)F)n3c2)cc1`, the Potency result was “inactive”.

Take `CC(CNS(=O)(=O)C(C)C)c1ccc(-c2ccc(C#N)cc2)cc1` (configuration not stated): the Potency was 8.17 µM (active).

Regarding `Cc1nnc(-c2sc(NC(=O)[C@H](C(C)C)n3c(=O)[nH]c4ccccc4c3=O)nc2C)o1`, the Potency result was “inactive”.

With `FC(F)(F)c1nnc2c(Sc3ccccc3)nc3ccc(Cl)cc3n12`, the Potency is 3.65 µM (active).

With `Cc1ccc(-c2c(-c3nn(C)c4ncnc(N5CCC(N6CCCCC6)C5)c34)cnn2C)cc1` (configuration not stated), the Potency entry was “inactive”.

Turning to `COc1ccnc2[nH]cc(C(=O)C(=O)N3CCN(C(=O)c4ccccc4)CC3C)c12` (configuration not stated), the Potency result is “inactive”.

In the case of `O=C(Nc1ccc(N2CCC(C(=O)N3CCOCC3)CC2)cc1)c1cnc(Oc2ccccc2)nc1`, the Potency entry was “inactive”.

`COc1ccc(NC(=O)c2ccc(-c3ccc(C(N)=O)cc3C)cc2)cc1N1CCN(C)CC1`: the Potency is 14.5 µM (active).

As to `CCOC(=O)CNC(=O)[C@@H]1CCCN1C(=O)Cc1ccccc1` (PhAc-Pro-Gly-OEt), the Potency entry was “inactive”.

In the case of `COc1ccc(N2CCN(CCCNC(=O)Cn3c(=O)c4cccn4c4c(C)ccnc43)CC2)cc1`, the Potency entry was “inactive”.

On to `Fc1ccc(-c2c3cccc(C(F)(F)F)c3nn2Cc2ccc(F)cc2Cl)cc1`, for which the Potency entry is “inactive”.

As to `COc1cnc(-n2cnc(C)n2)c2[nH]cc(C(=O)C(=O)N3CCN(C(=O)c4ccccc4)CC3)c12`, the Potency result was “inactive”.

On to `CCNC(=O)C1CC(F)(c2ccc(CN3CCCC3)c(F)c2)C1` (configuration not stated), for which the Potency result was “inactive”.

`CCc1nn(CCO)c(CC)c1Oc1cc(C#N)cc(C#N)c1`: the Potency result is “inactive”.

On to `Cc1ccc(Nc2nnc(-c3ccc([N+](=O)[O-])cc3)o2)cc1Cl`, for which the Potency entry was “inactive”.

`CC(C)c1c(NC(=O)Nc2ccc(Cl)cc2)c(=O)n(-c2ccccc2)n1C`: the Potency result was “inactive”.
